Source: PubChem
Most compounds without a hit are left out; they make up all but 17% or so of the library.
ATXN2 expr inh: reduces ATXN2 reporter expression in HEK-293 cells. 360,000 compounds, 0.72% hits. AID 1745845. HEK-293 ATXN2-luciferase reporter, luminescence, 24 h. Potency, µM (highest dose often 57 µM), without a hit: at the highest dose activity change, negative = inhibition, most hits filed as inhibitors; further: on the % scale 0 is the no-effect control and ±100 the full control effect; nearly all actives have a fitted effect of over 55% in size
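qHTS (up to 57 uM final) was run with 24 h compound exposure of reporter cells at 37 °C. Each well was multiplexed: SteadyGlo luminescence measured ATXN2-luciferase expression after a fluorogenic Gly-Phe-AFC viability readout (25 uM final).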
TGFb inhibitor: blocks TGF-b signaling; HepG2 CAGA-GFP TGF-b/SMAD3 reporter, GFP fluorescence, 18 h; TGF-beta stimulated, 500 pg/mL final; Potency, µM (doses to about 46.1 µM), without a hit: at the top dose activity, negative = inhibition, usual class: inhibitors; 410,000 compounds, 1.2% hits; AID 588855; further: on the % scale 0 is the no-effect control and ±100 the full control effect; nearly all actives have a fitted effect of over 65% in size
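First, reporter cells (HEPG2 CAGA-GFP) rested 2 h at 37 degrees C. Next, compounds were pinned in and TGF-beta added to 500 pg/mL final. After 18 h, GFP was imaged per cell and summed per well.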
HepG2 viability: kills HepG2 cells in TGF-b inhibitor counter-screen | HepG2 CAGA-GFP viability, ATP luminescence, 18 h | Potency, µM (highest dose often 46.1 µM), for the others: at the highest dose activity change, negative = cytotoxicity, usual class: cytotoxic | 410,000 compounds, 0.76% hits | AID 588856
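CellTiter-Glo luminescence gave cytotoxicity after 18 hours at 37 degrees C. The cells were HepG2 CAGA-GFP in 1% FBS DMEM, stimulated with 500 pg/mL TGF-beta after compound addition. %Activity was normalised to no-cell wells (complete cell-killing) and DMSO (no toxicity), and curves were fitted and classified.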
TDP1 cell CPT: DT40-hTDP1 cell growth loss with CPT | 420,000 compounds, 12% hits | AID 686979 | chicken DT40 Tdp1-/-;hTDP1 cells + 20 nM CPT, ATP luminescence, 48 h | Potency, µM (doses to about 46.2 µM), without a hit: at the top dose activity change, negative = growth inhibition, usual class: inhibitors; further: on the % scale 0 is the no-effect control and ±100 the full control effect; nearly all actives have a fitted effect of over 55% in size
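Chicken DT40 Tdp1-/- cells stably complemented with human TDP1 were seeded at 400 cells/well in medium containing 20 nM camptothecin, exposed to pin-transferred compounds, and grown at 37 °C for at least 48 hr. Viability was read as ATP luminescence.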
S2 tox: reduces viability in counter-screen for ATXN expression inhibitors; Potency, µM (highest dose often 56.7 µM), most hits filed as cytotoxic; 400,000 compounds, 0.49% hits; S2 cells (HEK-293 line with an ATXN2-luciferase reporter) viability, CellTiter-Fluor protease fluorescence, 24 h; further: nearly all actives have a fitted effect of over 40% in size
DT40 TDP1 no CPT: qHTS for Inhibitors of human tyrosyl-DNA phosphodiesterase 1 (TDP1): qHTS in cells in absence of CPT; DT40 Tdp1-/- hTDP1 cells, no CPT, ATP luminescence, 48 h; Potency, µM (series often up to 46.2 µM), for inactives: at the top dose activity change, negative = growth inhibition, hits mostly inhibitors; 420,000 compounds, 15% hits; AID 686978, 2013; further: on the % scale 0 is the no-effect control and ±100 the full control effect; nearly all actives have a fitted effect of over 55% in size
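DT40 Tdp1-/-;hTDP1 cells, no CPT (DMSO vehicle only), 400 cells/well; compounds pin-transferred; ≥48 hr, 37 °C; CellTiter-Glo 30 min RT dark, luminescence read.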
Starred values were filed as active, the others as inactive; i = inactive; u = inconclusive; x = no result shown. The call rests on the fitted dose curve; in most records, active means well fitted curve in the direction sought with a large enough effect; inconclusive means small, poorly fitted or top-dose-only effect, or another doubt; inactive means no such curve, though single readings can be large; an effect the other way counts as inactive or inconclusive. Potency means the concentration at half of the fitted maximal effect.

SMILES	ATXN2 expr inh	TGFb inhibitor	HepG2 viability	TDP1 cell CPT	S2 tox	DT40 TDP1 no CPT
CN(C)S(=O)(=O)c1ccc(-c2csc(N/N=C/c3ccc(O)cc3)n2)cc1	u	u	12.6µM*	0.92µM*	x	0.651µM*
COc1ccc(CC(=O)NCc2ccc3c(c2)CCN3C(C)=O)cc1OC	x	4.4%	4.0%	12.1%	x	-20.6%
Cc1[nH]n(-c2ccccc2)c(=O)c1C=Nc1cccc2cccnc12	u	u	-28.7%	0.651µM*	i	0.92µM*
CCCCOC(=O)CC(CC(=O)OCCCC)(OC(C)=O)C(=O)OCCCC	4.1%	x	x	u	i	u
COc1ccc(-n2cnc3c(sc4nc(N5CCOCC5)c5c(c43)CCCC5)c2=O)cc1	-28.1%	-2.4%	28.6%	18.4µM*	i	23.1µM*
Cc1ccc(NC(=O)CSc2ncc3c(n2)-c2ccccc2N(C)S3(=O)=O)c(Cl)c1	x	u	2.7%	0.731µM*	x	0.651µM*
CCN=c1scc(-c2ccc3c(c2)NC(=O)CO3)n1N=C1CCCC1	-23.4%	-5.9%	-28.6%	u	i	8.2µM*
Cn1c(O)c(N=NC(N)=S)c2ccccc21	x	x	x	6.68µM*	x	5.31µM*
CCc1nc2c(OCc3ccc4c(c3)OCO4)cccn2c1N(C=O)Cc1ccccc1	4.5%	-1.4%	-21.0%	u	i	u
CCn1cc(C(=O)NCc2cccc(F)c2)c(=O)c2cc(F)c(N3CCN(C(=O)c4ccco4)CC3)cc21	35.5µM*	1.3%	0.9%	5.8µM*	u	8.2µM*
O=C(COC(=O)c1nc(Cl)ccc1Cl)NCc1ccc(Cl)cc1	x	1.4%	3.0%	2.4%	u	u
O=S1(=O)CC(N2CC=CC2)CN1Cc1ccc(F)cc1 (centres undefined)	-5.5%	-9.1%	1.5%	u	i	-10.4%
Cc1cc(SCC(=O)Nc2cccc(S(=O)(=O)NC3=NCCCCC3)c2)nc2ccccc12	x	11.2µM*	-35.5%	u	i	u
CCCCCNc1nc(NCCCO)c(C#N)c2c1CN(C)CC2	-6.1%	-1.9%	-3.6%	u	i	u
CCN(CC)C(=O)c1cc2c(=O)c3cc(F)ccc3oc2nc1C	3.6%	2.5%	8.4%	-2.5%	i	-4.9%
CC(=O)c1cccc(NC(=O)CN2C(=O)c3ccccc3Sc3ncccc32)c1	-36.0%	-11.9%	-9.2%	16.4µM*	u	8.2µM*
Cc1ccc2nc3c(cc2c1)CN(Cc1ccco1)C(=NCC1CCCO1)S3 (centres undefined)	-7.1%	3.8%	-16.6%	u	i	u
Cc1ccc(S(=O)(=O)NC(=NCC(=O)O)c2ccccc2)cc1	1.0%	4.5%	3.16µM*	-6.9%	i	u
CCCOc1ccc(CNC(=O)Cn2ncn3c(cc4sc(CC)cc43)c2=O)cc1	x	-6.6%	6.2%	u	x	u
CCc1ccc(CNC(=O)Cc2ccc(NC(=O)C3=C(C)OCCS3)cc2)cc1	7.0%	u	-8.4%	1.16µM*	i	1.3µM*
COC(=O)C1=C(C(=O)OC)[C@@H]2N(Cc3ccccc3)c3ccccc3[C@@]23C[C@@H](C(=O)OC)N(C(C)=O)C3=N1	-10.3%	-10.9%	-14.9%	u	u	u
Cn1c(=O)n(C)c2cc(N3CCOCC3)c(NC(=O)c3ccccc3Br)cc21	-5.6%	-3.0%	-1.1%	u	u	-38.4%
Cc1ccccc1OCCn1cnc2cc([N+](=O)[O-])ccc2c1=O	x	-16.2%	-0.8%	18.4µM*	i	20.6µM*
CNC(=O)CN(Cc1ccccc1)S(=O)(=O)c1ccc(Cl)cc1	-3.4%	-1.6%	-25.8%	-9.4%	i	4.2%
Cc1cccc(NC(=O)c2c(O)c3ccccc3n(C)c2=O)c1	59.7%	10.6%	-14.1%	u	i	14.6µM*
SMILES	ATXN2 expr inh	TGFb inhibitor	HepG2 viability	TDP1 cell CPT	S2 tox	DT40 TDP1 no CPT
Cc1ccc(S(=O)(=O)c2nc(S(C)(=O)=O)sc2NCc2ccccc2)cc1	-3.9%	-1.1%	-20.4%	u	i	u
Cc1cccc(N2CCN(C(=O)C3CCN(Cc4nc(-c5ccc(Cl)cc5)oc4C)CC3)CC2)c1C	x	-0.8%	5.6%	u	x	u
COc1ccc(-c2cn3c(n2)sc2cc(C(=O)Nc4cc(OC)cc(OC)c4)ccc23)cc1	x	-0.8%	-5.7%	1.2%	x	-21.7%
CN(C)S(=O)(=O)c1ccc(-c2csc(N/N=C/c3ccco3)n2)cc1	u	u	-43.5%	11.6µM*	u	8.2µM*
O=C(Nc1c2c(nn1-c1ccccc1)CS(=O)(=O)C2)c1ccccc1Br	3.8%	-15.9%	0.0%	0.1%	i	2.6%
CCO[C@@H]1OC(C(=O)NC2CC2)=C[C@H](c2ccc(C(F)(F)F)cc2)[C@H]1CCCO	-7.6%	-13.6%	-20.1%	u	i	u
CCn1ccc2c(OCC(=O)NCCc3ccc(OC)c(OC)c3)cccc2c1=O	18.0%	5.8%	-1.2%	7.8%	i	u
CC(C)(C)c1ccc(C(=O)C[n+]2ccccc2Cl)cc1	x	-9.6%	-0.6%	-22.8%	x	u
O=C(Nc1cccc(S(=O)(=O)N2CCOCC2)c1)c1ccccn1	x	-0.4%	-6.9%	-5.0%	i	-8.3%
Cc1cc(Br)ccc1NC(=O)CN(C)Cc1cccs1	15.3%	-8.9%	6.7%	-24.8%	u	u
Cc1cc(-c2ccc(C)c(S(=O)(=O)NCC3CCN(Cc4ccccc4F)CC3)c2)on1	-14.2%	u	-23.7%	18.4µM*	u	23.1µM*
COc1ccc(-c2cc(-c3ccc4c(c3)NC(=O)CO4)nc3c2COc2ccc(F)cc2-3)cc1	1.9%	1.8%	-14.1%	u	i	1.46µM*
Cc1ccc(NC(=O)c2ccc(F)c(S(=O)(=O)NCCc3ccccc3)c2)cc1F	x	11.2µM*	10µM*	20.6µM*	x	23.1µM*
